Activity calls are given as the source filed them. How the source made its calls: active means hit-call score of the fitted dose curve at least 0.9, where 1 is the maximum; inactive means score below 0.9.
How the values were obtained:
[1] = CEETOX_H295R_PROG: CeeTox H295R High-throughput Steroidogenesis Assay for Progesterone (PROG) (AID 2283442); details: actives raise or lower the signal;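 on AC50: human H295R adrenal cells primed with 10 µM forskolin before dosing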
Procedure, shortened: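 Progesterone secreted by human H295R cells was measured by LC-MS/MS following 48 h chemical exposure at 0.1% DMSO, preceded by 48 h forskolin (10 uM) stimulation. Same-well MTT viability; cytotoxic concentrations diluted 10- or 100-fold and retested.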

[2] = read-out: Fatty acid synthase (Homo sapiens) (UniProt P49327); assay: LTEA_HepaRG_FASN: Life Technologies and Expression Analysis (LTEA) Assay for Fatty Acid Synthase (FASN) using HepaRG (AID 2283448); details: mRNA level, 48 h; actives raise or lower the signal
Procedure, shortened: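 Differentiated human HepaRG cells were exposed for 48 h in serum-free induction medium to eight half-log concentrations up to 100 uM in 0.5% DMSO, in duplicate. FASN mRNA was quantified by TaqMan qRT-PCR, normalized to ACTB/GAPDH/POLR2A, and fitted bidirectionally against DMSO.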

[3] = read-out: Cyclin D2 (CCND2), CCND2 (gene 894); assay: LTEA_HepaRG_CCND2: Life Technologies and Expression Analysis (LTEA) Assay for Cyclin D2 (CCND2) using HepaRG (AID 2283449); details: mRNA level, 48 h; actives raise or lower the signal;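 further: CCND2 transcript measured by TaqMan qRT-PCR and normalised to three housekeeping genes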
Procedure, shortened: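 Differentiated human HepaRG cells were exposed for 48 h in serum-free induction medium to eight half-log concentrations topping at 100 uM (0.5% DMSO vehicle). CCND2 mRNA was quantified by TaqMan qRT-PCR, normalised to ACTB, GAPDH and POLR2A, and fitted bidirectionally against DMSO.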

[4] = read-out: Cyclin Dependent Kinase Inhibitor 1A (CDKN1A), CDKN1A (gene 1026); assay: LTEA_HepaRG_CDKN1A: Life Technologies and Expression Analysis (LTEA) Assay for Cyclin Dependent Kinase Inhibitor 1A (CDKN1A) using HepaRG (AID 2283450); details: mRNA level, 48 h; actives raise or lower the signal
Procedure, shortened: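 Expression quantified by Fluidigm qRT-PCR with ACTB, GAPDH and POLR2A normalization, fitted bidirectionally against 0.5% DMSO. Cells: HepaRG, plated 48 h then treated 48 h in serum-free induction medium, top concentration 100 uM with half-log dilutions.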

[5] = read-out: Cyclin D1 (CCND1), CCND1 (gene 595); assay: LTEA_HepaRG_CCND1: Life Technologies and Expression Analysis (LTEA) Assay for Cyclin D1 (CCND1) using HepaRG (AID 2283451); details: mRNA level, 48 h; actives raise or lower the signal
Procedure, shortened: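 Expression of CCND1 was quantified by qRT-PCR on Fluidigm arrays using ACTB, GAPDH and POLR2A as reference genes. HepaRG cultures, plated 48 h beforehand, were dosed for 48 h at up to 100 uM (half-log, 8 points) in 0.5% DMSO.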

[6] = read-out: catalase (CAT), CAT (gene 847); assay: LTEA_HepaRG_CAT: Life Technologies and Expression Analysis (LTEA) Assay for catalase (CAT) using HepaRG (AID 2283452); details: mRNA level, 48 h; actives raise or lower the signal
Procedure, shortened: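 Differentiated HepaRG cells in serum-free induction medium were dosed 48 h in duplicate, eight half-log concentrations from 100 uM in 0.5% DMSO. Transcript measured by TaqMan qRT-PCR, normalised to ACTB/GAPDH/POLR2A, fitted bidirectionally against DMSO.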

[7] = read-out: flavin-containing dimethylaniline monooxygenases 3 (FMO3), FMO3 (gene 2328); assay: LTEA_HepaRG_FMO3: Life Technologies and Expression Analysis (LTEA) Assay for flavin-containing dimethylaniline monooxygenases 3 (FMO3) using HepaRG (AID 2283453); details: mRNA level, 48 h; actives raise or lower the signal
Procedure, shortened: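 HepaRG, 48 h exposure, 8-pt half-log series from 100 uM, 0.5% DMSO vehicle, duplicates; FMO3 transcript by Fluidigm TaqMan qRT-PCR, housekeeping-normalized; gain/loss fit vs DMSO.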

[8] = read-out: Cytochrome P450 (CYP1A1), CYP1A1 (gene 1543); assay: LTEA_HepaRG_CYP1A1: Life Technologies and Expression Analysis (LTEA) Assay for Cytochrome P450 (CYP1A1) using HepaRG (AID 2283454); details: mRNA level, 48 h; actives raise or lower the signal
Procedure, shortened: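 CYP1A1 transcript levels measured by Fluidigm qRT-PCR against three housekeeping genes, 48 h after chemical dosing of human HepaRG cells (highest concentration 100 uM, half-log steps, 0.5% DMSO vehicle). Gain or loss of signal fitted relative to DMSO.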

[9] = read-out: CFLAR gene, CFLAR (gene 8837); assay: LTEA_HepaRG_CFLAR: Life Technologies and Expression Analysis (LTEA) Assay for CFLAR gene using HepaRG (AID 2283455); details: mRNA level, 48 h; actives raise or lower the signal
Procedure, shortened: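 HepaRG cells were plated for 48 h, switched to serum-free induction medium, then exposed in duplicate for 48 h to 8 concentrations (top 100 uM, half-log steps, 0.5% DMSO). CFLAR mRNA was measured by qRT-PCR, normalized to ACTB, GAPDH and POLR2A.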

[10] = read-out: Forkhead box O1 (FOXO1), FOXO1 (gene 2308); assay: LTEA_HepaRG_FOXO1: Life Technologies and Expression Analysis (LTEA) Assay for Forkhead box O1 (FOXO1) using HepaRG (AID 2283456); details: mRNA level, 48 h; actives raise or lower the signal
Procedure, shortened: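 Differentiated human HepaRG cells in serum-free induction medium were exposed in duplicate for 48 h to eight half-log concentrations (top 100 uM, 0.5% DMSO). FOXO1 mRNA was measured by TaqMan qRT-PCR, normalised to ACTB, GAPDH and POLR2A, and fitted bidirectionally against DMSO.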

[11] = read-out: growth arrest and DNA damage 45 (GADD45A), GADD45A (gene 1647); assay: LTEA_HepaRG_GADD45A: Life Technologies and Expression Analysis (LTEA) Assay for growth arrest and DNA damage 45 (GADD45A) using HepaRG (AID 2283458); details: mRNA level, 48 h; actives raise or lower the signal
Procedure, shortened: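 Differentiated HepaRG cells were exposed in duplicate for 48 h in serum-free induction medium to 8-point half-log concentrations up to 100 uM in 0.5% DMSO. GADD45A mRNA was measured by TaqMan qRT-PCR, normalized to ACTB, GAPDH and POLR2A, with bidirectional fitting versus DMSO.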

[12] = read-out: ABC Transporter (ABCB1), ABCB1 (gene 5243); assay: LTEA_HepaRG_ABCB1: Life Technologies and Expression Analysis (LTEA) Assay for ABC Transporter (ABCB1) using HepaRG (AID 2283460); details: mRNA level, 48 h; actives raise or lower the signal
Procedure, shortened: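 Differentiated human HepaRG cells, plated 48 h then switched to serum-free induction medium, were exposed in duplicate to eight half-log concentrations up to 100 uM in 0.5% DMSO for 48 h. ABCB1 mRNA was measured by TaqMan qRT-PCR, normalized to ACTB/GAPDH/POLR2A.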

[13] = CEETOX_H295R_CORTIC: CeeTox H295R High-throughput Steroidogenesis Assay for Corticosterone (CORTIC) (AID 2283437); details: actives raise or lower the signal;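 further: corticosterone secreted into medium quantified by mass spectrometry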
Procedure, shortened: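 H295R cells were prestimulated 48 h with 10 uM forskolin, then exposed 48 h to test chemical in 0.1% DMSO. Medium corticosterone was MTBE-extracted and quantified by HPLC-MS/MS; bidirectional fit versus DMSO baseline.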

[14] = CEETOX_H295R_CORTISOL: CeeTox H295R High-throughput Steroidogenesis Assay for Cortisol (AID 2283438); details: actives raise or lower the signal
Procedure, shortened: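 H295R human adrenal cells were prestimulated 48 h with 10 uM forskolin, then exposed 48 h to test chemical (0.1% DMSO final). Medium cortisol was quantified by HPLC-MS/MS after MTBE extraction; bidirectional fitting relative to DMSO baseline.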

[15] = CEETOX_H295R_DOC: CeeTox H295R High-throughput Steroidogenesis Assay for DOC (AID 2283439); details: actives raise or lower the signal
Procedure, shortened: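 H295R adrenal cells prestimulated 48 h with 10 uM forskolin, then exposed 48 h to test chemical (0.1% DMSO final). Medium 11-deoxycorticosterone extracted with MTBE, quantified by HPLC-MS/MS; bidirectional fit versus DMSO baseline; MTT viability in same wells.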

[16] = CEETOX_H295R_TESTO: CeeTox H295R High-throughput Steroidogenesis Assay for Testosterone (TESTO) (AID 2283457); details: actives raise or lower the signal;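 on AC50: cells exposed to chemicals for 48 h before medium collection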
Procedure, shortened: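 Testosterone secreted into the medium over 48 h by H295R cells (maximum passage 10) was quantified by LC-MS/MS after MTBE extraction. Fitted in both directions against DMSO, with concentrations diluted until MTT viability was ≥70%.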

[17] = CEETOX_H295R_ESTRADIOL: CeeTox H295R High-throughput Steroidogenesis Assay for Estradiol (AID 2283440); details: actives raise or lower the signal;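 further: estradiol secreted into medium quantified by LC-MS/MS after dansyl derivatisation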
Procedure, shortened: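 Estradiol in spent medium measured by LC-MS/MS after dansyl chloride derivatisation. Forskolin-primed (10 uM, 48 h) human adrenal H295R cells received test chemical 48 h at 0.1% DMSO; concentrations lowered until MTT viability >/=70%.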

[18] = CEETOX_H295R_ESTRONE: CeeTox H295R High-throughput Steroidogenesis Assay for Estrone (AID 2283441); details: actives raise or lower the signal;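 further: estrone secreted into medium measured by LC-MS/MS after dansyl derivatization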
Procedure, shortened: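 H295R cells; 48 h forskolin (10 uM) prestimulation; 48 h compound exposure, 0.1% DMSO final. Medium estrone: MTBE extraction, dansyl derivatization, HPLC-MS/MS. Bidirectional fit vs DMSO.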

[19] = read-out: Tumor necrosis factor receptor superfamily member 6 (Homo sapiens) (UniProt P25445); assay: LTEA_HepaRG_FAS: Life Technologies and Expression Analysis (LTEA) Assay for Fas cell surface death receptor (FAS) using HepaRG (AID 2283447); details: mRNA level, 48 h; actives raise or lower the signal
Procedure, shortened: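 Differentiated human HepaRG cells, pre-cultured 48 h, were exposed in duplicate for 48 h to 8-point half-log concentrations (top 100 uM, 0.5% DMSO) in serum-free induction medium; FAS mRNA measured by qRT-PCR, normalized to ACTB/GAPDH/POLR2A, bidirectional fit versus DMSO.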

[20] = read-out: Forkhead box O3 (FOXO3), FOXO3 (gene 2309); assay: LTEA_HepaRG_FOXO3: Life Technologies and Expression Analysis (LTEA) Assay for Forkhead box O3 (FOXO3) using HepaRG (AID 2283459); details: mRNA level, 48 h; actives raise or lower the signal
Procedure, shortened: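 Differentiated human HepaRG cells in serum-free induction medium were exposed in duplicate for 48 h to eight half-log concentrations up to 100 uM in 0.5% DMSO. FOXO3 mRNA was quantified by qRT-PCR, normalized to ACTB, GAPDH and POLR2A, with bidirectional fitting versus DMSO.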

Measured: AC50

Sequence of Fatty acid synthase (Homo sapiens) (P49327 whole entry, looked up): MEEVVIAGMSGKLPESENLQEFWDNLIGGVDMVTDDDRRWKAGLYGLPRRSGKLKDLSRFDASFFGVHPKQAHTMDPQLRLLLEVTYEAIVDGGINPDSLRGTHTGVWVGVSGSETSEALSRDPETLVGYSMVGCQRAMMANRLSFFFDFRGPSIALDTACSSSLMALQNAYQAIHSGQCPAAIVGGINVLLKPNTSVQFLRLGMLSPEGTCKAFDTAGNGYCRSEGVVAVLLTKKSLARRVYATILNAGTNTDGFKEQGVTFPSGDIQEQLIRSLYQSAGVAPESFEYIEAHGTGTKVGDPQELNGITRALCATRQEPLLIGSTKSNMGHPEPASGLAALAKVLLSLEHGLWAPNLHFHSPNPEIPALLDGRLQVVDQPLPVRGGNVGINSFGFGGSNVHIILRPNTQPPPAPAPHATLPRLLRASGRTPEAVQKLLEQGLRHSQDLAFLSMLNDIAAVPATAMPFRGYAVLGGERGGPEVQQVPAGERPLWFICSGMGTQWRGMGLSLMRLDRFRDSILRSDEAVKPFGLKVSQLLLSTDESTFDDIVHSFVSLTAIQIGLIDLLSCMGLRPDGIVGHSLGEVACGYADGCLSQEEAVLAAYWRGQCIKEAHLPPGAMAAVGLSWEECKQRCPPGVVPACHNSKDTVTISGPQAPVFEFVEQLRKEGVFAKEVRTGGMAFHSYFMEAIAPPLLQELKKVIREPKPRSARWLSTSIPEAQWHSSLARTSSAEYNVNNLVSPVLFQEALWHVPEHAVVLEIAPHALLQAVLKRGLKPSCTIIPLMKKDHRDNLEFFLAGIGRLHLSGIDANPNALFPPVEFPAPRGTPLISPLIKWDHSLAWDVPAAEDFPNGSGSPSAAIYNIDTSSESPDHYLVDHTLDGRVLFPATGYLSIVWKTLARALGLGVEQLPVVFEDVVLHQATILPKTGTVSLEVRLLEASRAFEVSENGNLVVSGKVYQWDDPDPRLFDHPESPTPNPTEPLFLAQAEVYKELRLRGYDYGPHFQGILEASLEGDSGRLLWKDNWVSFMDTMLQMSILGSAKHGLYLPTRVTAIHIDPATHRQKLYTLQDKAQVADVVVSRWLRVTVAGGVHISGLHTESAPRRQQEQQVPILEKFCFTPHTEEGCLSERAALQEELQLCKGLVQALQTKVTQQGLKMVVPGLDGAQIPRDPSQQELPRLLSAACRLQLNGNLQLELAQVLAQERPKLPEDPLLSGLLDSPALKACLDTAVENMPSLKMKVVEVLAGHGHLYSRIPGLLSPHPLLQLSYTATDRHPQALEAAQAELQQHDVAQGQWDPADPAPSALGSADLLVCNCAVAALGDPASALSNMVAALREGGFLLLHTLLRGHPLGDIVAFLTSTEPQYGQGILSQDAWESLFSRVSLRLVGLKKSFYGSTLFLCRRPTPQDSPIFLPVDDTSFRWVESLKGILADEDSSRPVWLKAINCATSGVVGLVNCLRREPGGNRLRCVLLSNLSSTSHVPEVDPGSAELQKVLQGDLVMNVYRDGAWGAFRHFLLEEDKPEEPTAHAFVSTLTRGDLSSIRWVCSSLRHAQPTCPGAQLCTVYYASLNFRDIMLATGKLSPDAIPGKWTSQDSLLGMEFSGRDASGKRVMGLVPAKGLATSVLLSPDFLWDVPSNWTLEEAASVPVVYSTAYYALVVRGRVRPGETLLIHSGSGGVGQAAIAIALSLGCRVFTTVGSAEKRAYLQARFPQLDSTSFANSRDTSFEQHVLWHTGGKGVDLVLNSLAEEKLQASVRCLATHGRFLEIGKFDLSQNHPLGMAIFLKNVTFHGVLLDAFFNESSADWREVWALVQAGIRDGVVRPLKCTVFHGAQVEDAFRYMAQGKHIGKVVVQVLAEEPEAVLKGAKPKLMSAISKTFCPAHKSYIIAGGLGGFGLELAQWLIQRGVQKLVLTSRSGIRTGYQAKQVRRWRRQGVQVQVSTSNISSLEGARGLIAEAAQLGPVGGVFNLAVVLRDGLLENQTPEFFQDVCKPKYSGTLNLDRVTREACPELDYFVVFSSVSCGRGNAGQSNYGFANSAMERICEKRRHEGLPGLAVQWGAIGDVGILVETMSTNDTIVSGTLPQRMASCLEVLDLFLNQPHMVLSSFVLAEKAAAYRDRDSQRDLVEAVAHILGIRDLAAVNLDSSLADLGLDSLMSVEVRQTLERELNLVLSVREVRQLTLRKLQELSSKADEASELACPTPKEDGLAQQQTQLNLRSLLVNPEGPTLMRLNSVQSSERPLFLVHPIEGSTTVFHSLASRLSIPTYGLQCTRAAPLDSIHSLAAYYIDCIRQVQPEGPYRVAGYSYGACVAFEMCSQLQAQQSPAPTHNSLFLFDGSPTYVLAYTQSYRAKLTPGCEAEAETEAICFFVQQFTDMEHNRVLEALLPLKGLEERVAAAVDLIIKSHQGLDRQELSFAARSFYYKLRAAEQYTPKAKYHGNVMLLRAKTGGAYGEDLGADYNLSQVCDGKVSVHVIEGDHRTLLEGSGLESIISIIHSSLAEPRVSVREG

Cc1cccc(N)c1
active: [8] 50.2 µM
not listed: [13] | [14] | [15] | [16] | [17] | [18] | [19] | [20]
inactive: all other assays above

COP(N)(=S)OC
inactive: [13] | [14] | [15] | [1] | [16]

ClC(Cl)=C(c1ccc(Cl)cc1)c1ccccc1Cl
inactive: [13] | [14] | [15] | [17] | [18] | [1] | [16]

Nc1ccc([N+](=O)[O-])cc1Cl
inactive: [13] | [14] | [15] | [1] | [16]

O=P(Oc1ccccc1)(Oc1ccccc1)Oc1ccccc1
active: [1] 1.37 µM | [4] 77.7 µM | [8] 26 µM | [12] 5.73 µM
not listed: [16] | [18] | [20]
inactive: all other assays above

CCOP(=S)(Oc1ccc([N+](=O)[O-])cc1)c1ccccc1 (stereo not given)
active: [1] 0.786 µM | [8] 14.3 µM | [12] 4.56 µM
not listed: [13] | [14] | [15] | [16]
inactive: all other assays above

CC(C)Nc1ccc(Nc2ccccc2)cc1
inactive: [13] | [14] | [15] | [17] | [18] | [1]

Cc1ccc(N)cc1N
active: [2] 14.7 µM | [8] 21.6 µM
not listed: [1] | [14] | [16] | [20]
inactive: all other assays above

O=S1(=O)OCC2C(CO1)C1(Cl)C(Cl)=C(Cl)C2(Cl)C1(Cl)Cl (stereo not given)
inactive: [13] | [17] | [18]
active: [14] 9.67 µM | [15] 7.77 µM | [1] 1.03 µM

Oc1ccc(I)cc1
active: [1] 17 µM
inactive: [13] | [14] | [15] | [17] | [18]

CCC(C)(C)c1ccc(O)cc1
active: [15] 21.9 µM
not listed: [2] | [16] | [20]
inactive: all other assays above

CC(C)(C)c1ccc(O)cc1
inactive: [1] | [19] | [2] | [3] | [4] | [5] | [6] | [7] | [9] | [10] | [11]

CC(=O)c1ccc(-c2ccccc2)cc1
active: [13] 18.9 µM | [15] 36.5 µM | [16] 19.1 µM
inactive: [14] | [1]

O=S(=O)(c1ccc(O)cc1)c1ccc(O)cc1
inactive: [13] | [18]
active: [14] 28.4 µM | [15] 3.31 µM | [17] 18.3 µM | [1] 1.32 µM

CCOP(=S)(NC(C)C)Oc1ccccc1C(=O)OC(C)C (stereo not given)
active: [13] 6.94 µM | [1] 6.65 µM
inactive: [14] | [15] | [17] | [18]

ClC(Cl)c1ccccc1
active: [8] 50 µM
not listed: [1] | [13] | [14] | [15] | [16] | [17] | [18] | [20]
inactive: all other assays above

CC(Cl)(Cl)C(=O)O
not listed: [1] | [13] | [14] | [15] | [16] | [17] | [18] | [20]
inactive: all other assays above

Source: PubChem BioAssay (EPA / NIEHS)
